An excerpt weighted towards active compounds, which were near 28% of everything screened.
CYP2C9 inh: blocks human cytochrome P450 2C9; P11712; CYP2C9 Supersomes, luciferin-H conversion, luminescence; inhibition, % at 5 µM; actives 20% (n = 96,000); AID 777;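 active = blocking of liver enzyme CYP2C9 beyond about 50% at 5 µM, limit read from the data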
CYP2C19 inhib: blocks human cytochrome P450 2C19 | inhibition, % at 5 µM | actives 21% (n = 96,000) | CYP2C19 Supersomes, luciferin-H EGE luminescence, 30 min | P33261;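 active = CYP2C19 inhibition above a set limit at 5 µM in the primary screen, cut at about 50% in these data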
CYP2C19 act: cytochrome P450 2C19 (human) activation | recombinant CYP2C19, luciferin-H EGE luminescence; active compounds read high; 0 = fully inhibited enzyme, 1 = untreated enzyme | P33261 | 96,000 tested, under 10 active | activation factor at 5 µM;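 active = activation factor of at least 2 at 5 µM in the primary screen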
CYP2C9 activ: increases human cytochrome P450 2C9 activity. activation factor at 5 µM. P11712. actives 1.4% (n = 96,000). recombinant CYP2C9, luciferin-H conversion, luminescence; active compounds read high; factor 1 = untreated enzyme, 0 = blocked;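 active = activation factor of 2 or more for CYP2C9 at a 5 µM dose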
Mac1 fbg inh: blocks human CD11b/CD18 adhesion to fibrinogen | P05107+P11215 | K562 CD11b/CD18 adhesion to fibrinogen, ATPlite luminescence; Mn2+ added to activate the integrin | inhibition, % at 10 µM | actives 0.54% (n = 93,000) | AID 1497;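 active = primary inhibition of 50% or more at 10 µM, then 40% or more on retest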
Target sequence (P05107 whole entry, looked up, other chains not shown): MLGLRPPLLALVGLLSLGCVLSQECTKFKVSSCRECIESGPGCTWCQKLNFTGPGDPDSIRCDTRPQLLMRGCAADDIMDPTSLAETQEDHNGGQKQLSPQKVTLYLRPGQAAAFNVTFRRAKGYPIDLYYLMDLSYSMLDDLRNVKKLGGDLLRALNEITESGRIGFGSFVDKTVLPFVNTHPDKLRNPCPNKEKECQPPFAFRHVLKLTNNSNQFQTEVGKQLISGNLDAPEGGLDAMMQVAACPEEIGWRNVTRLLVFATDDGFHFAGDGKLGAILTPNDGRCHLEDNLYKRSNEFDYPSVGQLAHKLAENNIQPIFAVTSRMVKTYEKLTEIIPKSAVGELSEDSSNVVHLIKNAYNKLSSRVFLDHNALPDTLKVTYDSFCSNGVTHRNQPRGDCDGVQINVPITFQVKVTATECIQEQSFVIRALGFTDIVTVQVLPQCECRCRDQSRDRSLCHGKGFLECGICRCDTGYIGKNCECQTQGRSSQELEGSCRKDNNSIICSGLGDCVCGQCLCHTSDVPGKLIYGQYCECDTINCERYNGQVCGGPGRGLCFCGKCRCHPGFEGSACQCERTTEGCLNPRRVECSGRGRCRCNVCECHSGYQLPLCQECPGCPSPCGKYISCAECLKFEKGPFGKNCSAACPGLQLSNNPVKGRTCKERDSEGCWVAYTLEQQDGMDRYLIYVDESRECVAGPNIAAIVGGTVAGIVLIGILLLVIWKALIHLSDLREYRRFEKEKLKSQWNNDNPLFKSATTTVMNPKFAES
Mac1 fbg enh: increases human CD11b/CD18 adhesion to fibrinogen; P05107+P11215; activation, % at 10 µM; actives 0.07% (n = 93,000); K562 CD11b/CD18 adhesion to fibrinogen, ATPlite luminescence;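 active = 10 µM primary screen giving 50% or more activity, confirmed by 40% or more on retest at that dose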
Large screens that a line does not name were inactive.

O=C1C2C(C(=O)N1CCc1ccccc1)C1C=CC2C12CC2 (stereo not drawn)	CYP2C19 inhib 92
CC(C)(C)NC(=O)C1CCCN(S(=O)(=O)c2cccc3cccnc23)C1 (stereo not drawn)	CYP2C9 activ 2.7
CCOC(=O)/C(C#N)=C\c1ccc(OCC(=O)Nc2ccc(C)cc2C)c(OC)c1	CYP2C19 inhib 78 (no result: Mac1 fbg inh, Mac1 fbg enh)
O=C(CC1SC(=O)N(c2ccccc2)C1=O)Nc1ccccc1 (stereo not drawn)	none
CC(C)(C)NC(=O)C(c1ccncc1)N(C(=O)c1csnn1)C1CC1 (stereo not drawn)	none
CCOC(=O)N1CCC(n2c(SCC(=O)NCCC3=CCCCC3)nc3ccccc3c2=O)CC1	CYP2C9 inh 67.5, CYP2C19 inhib 58.3
CCOCCCNC(=O)c1ccc(CS(=O)(=O)Cc2ccccc2F)o1	none
COc1ccc(NC(=O)c2c(NC(=O)CNCc3ccco3)sc3c2CCC3)c(OC)c1	CYP2C9 inh 97, CYP2C19 inhib 77
O=C(CN1CCN(C(=O)c2ccco2)CC1)Nc1ccccc1-c1ccccc1	CYP2C9 inh 80.0, CYP2C19 inhib 75.6
Cc1nc(N2CCN(C(=O)COc3ccccc3)CC2)c2c(C)c(C)sc2n1	CYP2C9 inh 93
O=C1CN(C(=O)CN2CCOCC2)C(c2ccccc2)c2cc(Br)ccc2N1 (stereo not drawn)	CYP2C9 inh 68.0, CYP2C19 inhib 64.8
CN(CC(=O)Nc1ccccc1N1CCOCC1)S(=O)(=O)c1ccc(Cl)cc1	none
O=C(Nn1cnc2ccccc2c1=O)C1CCCCC1	none
Cc1c(N=Cc2nc3ccccc3[nH]2)c(=O)n(-c2ccccc2)n1C	none
Cc1ccc(Nc2nc(N)c([N+](=O)[O-])c(N3CCCC(C)C3)n2)cc1C (stereo not drawn)	none (no result: CYP2C9 inh, CYP2C19 inhib, CYP2C19 act, CYP2C9 activ)
O=C(NCc1ccco1)/C(=C/c1cccnc1)NC(=O)c1ccco1	none (no result: Mac1 fbg inh, Mac1 fbg enh)
O=C(Cc1c[nH]c2ccccc12)NCc1ccc2c(c1)OCO2	CYP2C9 inh 53.0, CYP2C19 inhib 94.3
Cc1ccc(C(=O)Cn2c(C(=O)/C=C/c3ccccc3)nc3ccccc32)cc1	none (no result: Mac1 fbg inh, Mac1 fbg enh)
Cc1ccc2[nH]c(=O)c(CN(Cc3ccco3)S(=O)(=O)c3c(C)ccc4nsnc34)cc2c1	none
Cn1cccc1CNC(=O)Nc1ccc(Cl)cc1	CYP2C19 inhib 59.3
Cc1ccsc1C(=O)NNC(=O)Nc1ccc(Cl)c(Cl)c1	none
CC(C)N(Cc1nc(-c2ccc(Cl)cc2)no1)C(=O)CN(C)S(=O)(=O)c1ccc(Cl)cc1	CYP2C9 inh 89, CYP2C19 inhib 62
FC(F)(F)c1cccc(N2CCN(c3ccc4nnc(-c5ccccc5)n4n3)CC2)c1	none
CC(=O)c1cc(CN2C(=O)c3ccccc3C2=O)cs1	CYP2C19 inhib 96
Cc1ccccc1-n1ncc2c(SCC(=O)NCc3cccs3)ncnc21	none
O=S(=O)(NC1CCCCC1)c1ccc(Br)cc1	CYP2C19 inhib 80
O=C(CSc1ncnc2c1oc1ccccc12)c1cccs1	none
CCOc1ccccc1OCCCC(=O)N1CCN(S(=O)(=O)c2cccc(F)c2)CC1	CYP2C19 inhib 75
c1csc(-c2nnc(NC3CCCCC3)c3ccccc23)c1	none (no result: CYP2C9 inh, CYP2C19 inhib, CYP2C19 act, CYP2C9 activ)
CCOC(=O)c1ccc(N2C(=O)c3n[nH]c(C)c3C2c2ccccn2)cc1 (stereo not drawn)	CYP2C9 inh 69
CC(=O)N1CCC2(CC1)C(C#N)=C(N)Oc1n[nH]c(CSc3ccc(C)cc3)c12	CYP2C9 inh 53
Cc1nc2c([nH]1)C1(CCN(Cc3ccccc3)CC1)C(C#N)=C(N)O2	none
O=C(NCCNS(=O)(=O)c1ccccc1)c1cc(OCC(F)(F)F)ccc1OCC(F)(F)F	none (no result: Mac1 fbg inh, Mac1 fbg enh)
Cc1c(Cl)cccc1NC(=S)NNc1ncc(C(F)(F)F)cc1Cl	CYP2C19 inhib 91, CYP2C9 activ 2.2, Mac1 fbg inh 90
CC(C)COC(=O)c1ccc2c(c1O)C(=O)c1ccccc1C2=O	none
CSCCC(NC(=O)c1ccccc1)c1nc(-c2ccccc2)no1 (stereo not drawn)	none
CCOc1ccc2cc(C#N)c(SCC(=O)N3CCC(C)CC3)nc2c1	CYP2C9 inh 63
CCn1c(=O)cc(SCC(=O)NCc2ccco2)c2ccccc21	none
Nc1nncn1C(=O)CCc1ccccc1	none
CCCn1nnc(NC(=O)COc2ccc(C3CCCCC3)cc2)n1	CYP2C9 inh 89, CYP2C19 inhib 62
COC(=O)C1=C2SC(C)C(=O)N2C(N)=C(C#N)C1c1ccc(OC)c(OC)c1 (stereo not drawn)	CYP2C9 inh 56
COc1ccc(NC(=O)Cn2nnc(C(=O)NCc3ccco3)c2N)c(OC)c1	none
Cc1ccc(-c2csc3ncn(/N=C/N(C)C)c(=O)c23)o1	CYP2C19 inhib 74
CC1=NN(c2ccccc2)C(=O)/C1=C/c1cc2cc(C)ccc2nc1N1CCCCC1	CYP2C9 inh 81, CYP2C19 inhib 67 (no result: Mac1 fbg inh, Mac1 fbg enh)
CCOC(=O)c1cc2sccc2n1CC(=O)Nc1ccc(OC)cc1	none
CCC(CC)c1nnc(NC(=O)CCCN2C(=O)c3ccccc3C2=O)s1	CYP2C9 inh 71.5
CC(C)C(=O)Nc1cccc(C(=O)Nc2nccs2)c1	CYP2C9 inh 86
O=C1CC(O)(C(F)(F)F)Oc2c1ccc1ccccc21 (stereo not drawn)	CYP2C9 inh 96.2, CYP2C19 inhib 84.0, Mac1 fbg inh 89.6
O=C(COc1cccc(NC(=O)c2ccco2)c1)c1ccccc1	none
Cc1cc(NC(=O)c2cn(C3CCCCC3)c(=O)c3c2c2ccccc2n3C)no1	CYP2C9 inh 84, CYP2C19 inhib 60
O=C(CC1Oc2ccccc2NC1=O)NC1CCCC1 (stereo not drawn)	CYP2C9 activ 2.4
CN1/C(=N\O)c2cccc3cccc1c23	CYP2C19 inhib 70
COc1ccccc1OCc1ccc(C(=O)n2nc(C)c(Cl)c2C)o1	none
CCCN(CCC)S(=O)(=O)c1ccc(C(=O)N2CCOCC2)cc1	none
CN(/C=C/C(=O)C(F)(F)C(F)(F)F)Cc1ccccc1	CYP2C19 inhib 62
COc1ccc(CC(=O)NC2=NCCS2)cc1	CYP2C19 inhib 76
Cc1cc(C)nc(N2CCC(C(=O)Nc3nnc(C)s3)CC2)n1	none
FC(F)(F)c1cccc(Cn2nnnc2-c2cccc(C(F)(F)F)c2)c1	CYP2C9 inh 54, CYP2C19 inhib 92 (no result: Mac1 fbg inh, Mac1 fbg enh)
CC1CCN(Cc2ccc(NC(=O)CC3Oc4ccccc4NC3=O)cc2)CC1 (stereo not drawn)	none
CCOC(=O)C1CCCN(S(=O)(=O)c2cccc3cccnc23)C1 (stereo not drawn)	CYP2C19 inhib 80.7, CYP2C9 activ 4.5

From PubChem
